# Results: PubChem BioAssay (Tox21)
# Where “and” joins values, the source holds several entries; their conditions need not be identical. Identical values can stand only once. Inconclusive results are not listed. A call without a number means that no potency is given here. The source holds several records for some structures; these can differ, active in one and inactive in another. Calls of active or inactive are those of the source. Unless noted, calls come from the whole dose curve; as a rule, active = well fitted curve in the direction sought with a large enough effect in the repeat runs; inconclusive = weak or mixed curves; inactive = no such curve, though single readings can be large; an effect the other way counts as inactive or inconclusive. Starred links: 1 amine or outer side, 2 acyl side, 3 side chain; linkers in the order of their positions; H or OH if unused. Positions of bridges follow the written chain, without caps; N, C: chain ends. Non-standard residues stand in square brackets, D forms with d. Residues, ends and D or L forms follow the SMILES beside them. Chains are numbered I, II in the order given. Actinocin(9to1) = Cc1c2oc3c(C)ccc(C(=O)[*:1])c3nc-2c(C(=O)[*:2])c(N)c1=O; NMeV = CN[C@H](C(=O)O)C(C)C; Sar = CNCC(=O)O
# What was measured:
# [1] = qHTS assay to identify small molecule agonists of the peroxisome proliferator-activated receptor delta (PPARd) signaling pathway - cell viability counter screen (AID 743211); note: nearly all actives have a fitted effect of over 55% in size; note: potency is the fitted concentration of half-maximal effect
# Method in brief: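 PPARd-bla HEK293H cells (UAS-beta-lactamase reporter) were treated with compounds for 17 h at 37 C. Viability was then read in the same wells by CellTiter-Glo luminescence after 30 min at room temperature.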
# [2] = molecular target: Peroxisome proliferator-activated receptor delta (Homo sapiens) (UniProt Q03181); test: qHTS assay to identify small molecule agonists of the peroxisome proliferator-activated receptor delta (PPARd) signaling pathway (AID 743212; calls by dose curve)
# Chain of Peroxisome proliferator-activated receptor delta (Homo sapiens) (Q03181 whole entry, looked up): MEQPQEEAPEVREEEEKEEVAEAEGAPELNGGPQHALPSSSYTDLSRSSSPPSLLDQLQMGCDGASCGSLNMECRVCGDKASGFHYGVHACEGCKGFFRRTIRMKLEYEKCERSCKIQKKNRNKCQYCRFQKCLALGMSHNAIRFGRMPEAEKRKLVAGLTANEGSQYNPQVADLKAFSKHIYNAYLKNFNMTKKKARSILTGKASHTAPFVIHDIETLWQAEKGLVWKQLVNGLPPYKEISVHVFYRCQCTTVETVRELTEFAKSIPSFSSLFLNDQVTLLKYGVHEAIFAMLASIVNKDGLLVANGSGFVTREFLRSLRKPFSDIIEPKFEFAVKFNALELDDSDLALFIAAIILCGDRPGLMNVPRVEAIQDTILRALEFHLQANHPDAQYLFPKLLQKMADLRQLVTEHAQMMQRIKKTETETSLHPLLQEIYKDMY
# Method in brief: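 Quantitative high-throughput agonist screen in a HEK293H beta-lactamase reporter line under UAS control. Compounds in DMSO, at 37 C. Fluorescence read after 2 h with FRET substrate at room temperature.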
# [3] = qHTS assay to identify small molecule antagonists of the peroxisome proliferator-activated receptor delta (PPARd) signaling pathway - cell viability counter screen (AID 743213); note: nearly all actives have a fitted effect of over 50% in size; note: potency is the fitted concentration of half-maximal effect
# Method in brief: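 In this counter screen, HEK293H cells carrying a UAS-beta-lactamase reporter are co-treated with test compounds and 300 nM L165041 (final) for 17 h at 37 C; cell viability is quantified by CellTiter-Glo luminescence.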
# [4] = molecular target: Peroxisome proliferator-activated receptor delta (Homo sapiens) (UniProt Q03181); test: qHTS assay to identify small molecule antagonists of the peroxisome proliferator-activated receptor delta (PPARd) signaling pathway (AID 743215; active = well fitted inhibition curve with a large enough effect in the signal ratio in the repeat runs, not every such curve was filed as active; the % refers to the signal ratio;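 note: cells stimulated with agonist L165041 at 300 nM final during compound exposure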; note: potency is the fitted concentration of half-maximal effect)
# Method in brief: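 Antagonist-mode beta-lactamase reporter screen: HEK293H cells with UAS-bla under PPARd control, stimulated by 300 nM L165041 (final) alongside test compound for 17 h at 37 C, then FRET fluorescence after 2 h substrate incubation.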
# [5] = qHTS assay to identify small molecule agonists of the farnesoid-X-receptor (FXR) signaling pathway - cell viability counter screen (AID 743218); note: nearly all actives have a fitted effect of over 45% in size; note: potency is the fitted concentration of half-maximal effect
# Method in brief: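 In GeneBLAzer FXR-UAS-bla HEK 293T cells, compounds act for 16 h at 37 C. Cell viability is then scored in the reporter wells by CellTiter-Glo, 30 min at RT, luminescence.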
# [6] = qHTS assay to identify small molecule antagonists of the farnesoid-X-receptor (FXR) signaling pathway - cell viability counter screen (AID 743221; active = well fitted cell-killing curve with a large enough effect in the repeat runs, not every such curve was filed as active; note: nearly all actives have a fitted effect of over 50% in size; note: potency is the fitted concentration of half-maximal effect)
# Method in brief: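 FXR-UAS-bla HEK 293T cells were treated with test compounds plus chenodeoxycholic acid (50 uM final) for 16 h at 37 C. Cell viability in the same wells was then read as CellTiter-Glo luminescence after 30 min at room temperature.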
# [7] = molecular target: Vitamin D3 receptor (Homo sapiens) (UniProt P11473); test: qHTS assay to identify small molecule agonists of the vitamin D receptor (VDR) signaling pathway (AID 743222; calls by dose curve)
# Chain of Vitamin D3 receptor (Homo sapiens) (P11473 whole entry, looked up): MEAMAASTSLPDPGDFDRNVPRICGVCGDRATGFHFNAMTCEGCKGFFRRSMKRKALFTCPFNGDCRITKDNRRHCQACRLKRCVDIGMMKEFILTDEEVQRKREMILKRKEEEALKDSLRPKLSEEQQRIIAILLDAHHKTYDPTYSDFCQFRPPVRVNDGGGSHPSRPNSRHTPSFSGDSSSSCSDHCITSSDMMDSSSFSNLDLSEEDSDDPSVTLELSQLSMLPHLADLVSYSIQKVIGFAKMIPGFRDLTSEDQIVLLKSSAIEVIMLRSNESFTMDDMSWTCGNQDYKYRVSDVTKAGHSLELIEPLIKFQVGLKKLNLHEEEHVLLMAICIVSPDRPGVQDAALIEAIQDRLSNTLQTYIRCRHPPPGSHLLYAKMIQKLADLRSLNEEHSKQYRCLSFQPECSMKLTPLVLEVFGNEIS
# Method in brief: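 Agonist activity measured in VDR-bla reporter cells. Exposure 16 h, 37C, 5% CO2; detection by B/G FRET substrate, 2 h RT.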
# [8] = molecular target: Vitamin D3 receptor (Homo sapiens) (UniProt P11473); test: qHTS assay to identify small molecule antagonists of the vitamin D receptor (VDR) signaling pathway (AID 743223; active = well fitted inhibition curve with a large enough effect in the signal ratio in the repeat runs, not every such curve was filed as active; the % refers to the signal ratio; note: potency is the fitted concentration of half-maximal effect)
# Method in brief: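 VDR-bla cells were plated, incubated 4 h at 37C, then given compound and 1alpha,25-dihydroxyvitamin D3 (3 nM final). After 16 h at 37C, LiveBLAzer B/G FRET substrate was added for 2 h at room temperature and fluorescence read.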
# [9] = molecular target: Bile acid receptor (Homo sapiens) (UniProt Q96RI1); test: qHTS assay to identify small molecule antagonists of the farnesoid-X-receptor (FXR) signaling pathway (AID 743217; active = well fitted inhibition curve with a large enough effect in the signal ratio in the repeat runs, not every such curve was filed as active; the % refers to the signal ratio; note: potency is the fitted concentration of half-maximal effect)
# Chain of Bile acid receptor (Homo sapiens) (Q96RI1 whole entry, looked up): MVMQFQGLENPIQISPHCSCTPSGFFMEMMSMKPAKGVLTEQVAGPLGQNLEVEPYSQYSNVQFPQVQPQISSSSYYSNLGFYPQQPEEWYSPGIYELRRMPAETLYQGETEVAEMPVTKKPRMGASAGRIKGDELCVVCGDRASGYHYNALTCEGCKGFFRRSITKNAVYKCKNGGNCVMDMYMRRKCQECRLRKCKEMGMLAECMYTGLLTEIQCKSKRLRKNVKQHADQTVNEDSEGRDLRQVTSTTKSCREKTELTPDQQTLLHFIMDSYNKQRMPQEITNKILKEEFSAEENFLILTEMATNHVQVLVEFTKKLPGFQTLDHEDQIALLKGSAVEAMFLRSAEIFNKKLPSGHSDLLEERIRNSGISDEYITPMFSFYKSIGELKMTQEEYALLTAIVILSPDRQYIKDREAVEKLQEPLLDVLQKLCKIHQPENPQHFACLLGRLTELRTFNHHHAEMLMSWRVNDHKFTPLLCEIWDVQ
# Method in brief: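 Beta-lactamase reporter under UAS control in HEK 293T cells; compound exposure 16 h at 37 °C in the presence of chenodeoxycholic acid (50 uM final); signal from B/G FRET substrate after 2 h at room temperature.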
# [10] = molecular target: Bile acid receptor (Homo sapiens) (UniProt Q96RI1); test: qHTS assay to identify small molecule agonists of the farnesoid-X-receptor (FXR) signaling pathway (AID 743220; active = well fitted activation curve with a large enough effect in the signal ratio in the repeat runs, not every such curve was filed as active; the % refers to the signal ratio)
# Method in brief: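 Beta-lactamase reporter under UAS control in GeneBLAzer FXR HEK 293T cells (5000/well) measured with LiveBLAzer FRET substrate after 2 h at room temperature. Compound exposure lasted 16 h at 37C.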
Structure (SMILES),Potency [1],Potency [2],Potency [3],Potency [4],Potency [5],Potency [6],Potency [7],Potency [8],Potency [9],Potency [10]
CC(C)(O)CCC(C)(C)O,inactive,inactive,inactive,inactive,inactive,inactive,inactive,inactive,,
Cc1ccc(S(=O)(=O)Oc2ccc(N=Nc3ccc(-c4ccc(N=Nc5c(O)ccc6cc(S(=O)(=O)O)cc(S(=O)(=O)O)c56)c(C)c4)cc3C)cc2)cc1,inactive,inactive,,inactive,inactive,inactive,,,inactive,inactive
CN1C(=O)c2ccc([N+](=O)[O-])cc2C1=O,inactive,inactive,inactive,inactive,inactive,inactive,inactive,inactive,inactive,inactive
CCC[C@H](N[C@@H](C)C(=O)N1[C@H](C(=O)O)C[C@@H]2CCCC[C@@H]21)C(=O)OCC,inactive,inactive,inactive,,inactive,inactive,,inactive,inactive,inactive
CCN(CC)C(=O)Nc1ccc(OCC(O)CNC(C)(C)C)c(C(C)=O)c1 (centres undefined),inactive,inactive,inactive,inactive,inactive,inactive,,,,
O=C(O)CP(=O)(O)O,inactive,inactive,,,inactive,inactive,,inactive,,
CCCOC(=O)c1cc(O)c(O)c(O)c1,inactive,inactive,inactive,inactive,inactive,inactive,inactive,inactive,,inactive
C#CC(C)(CC)OC(=O)c1ccccc1C(=O)O (centres undefined),inactive,inactive,inactive,inactive,inactive,inactive,inactive,inactive,,
Cc1cccc2n[nH]nc12,inactive,inactive,inactive,inactive,inactive,inactive,inactive,,,
CC(C)(C)NCC(O)COc1ccccc1OCC1CCCO1 (centres undefined),inactive,inactive,inactive,inactive,inactive,inactive,,,inactive,inactive
c1ccc2c(c1)CCCC2C1=NCCN1 (centres undefined),inactive,inactive,inactive,inactive,inactive,inactive,inactive,,inactive,inactive
COc1ccc(COC(C)=O)cc1,inactive,inactive,inactive,inactive,inactive,inactive,inactive,,inactive,inactive
Oc1ccc(Cl)cc1Cc1cc(Cl)ccc1O,44.4 µM (active) and 30.9 µM (active) and 29.8 µM (active),inactive,25 µM (active),55.9 µM (active) and inactive,49 µM (active),inactive,inactive,,,inactive
CCn1c2ccccc2c2cc(N)ccc21,inactive,inactive,inactive,inactive,inactive,inactive,,,,
C/C=C/c1ccc(OCC)c(O)c1,inactive,inactive,inactive,inactive,inactive,inactive,inactive,inactive,,
CC1COc2c(N3CCN(C)CC3)c(F)cc3c(=O)c(C(=O)O)cn1c23 (centres undefined),inactive,inactive,inactive,inactive,inactive,inactive,inactive,,inactive,inactive
"Cc1c2oc3c(C)ccc(C(=O)N[C@@H]4C(=O)N[C@H](C(C)C)C(=O)N5CCC[C@H]5C(=O)N(C)CC(=O)N(C)[C@@H](C(C)C)C(=O)O[C@@H]4C)c3nc-2c(C(=O)N[C@@H]2C(=O)N[C@H](C(C)C)C(=O)N3CCC[C@H]3C(=O)N(C)CC(=O)N(C)[C@@H](C(C)C)C(=O)O[C@@H]2C)c(N)c1=O (I: T[dV]P[Sar][NMeV] / II: T[dV]P[Sar][NMeV]; ester I:1-I:C, II:1-II:C; linker I:N-II:N via Actinocin(9to1))",26.8 µM (active) and inactive,inactive,,1.7 nM (active) and 11.9 nM (active),,inactive,inactive,,,
CCCNC(C)C(=O)Nc1ccccc1C (centres undefined),inactive,inactive,inactive,inactive,,inactive,inactive,,,
CCOc1ccc2c(c1)C(C)=CC(C)(C)N2,inactive,inactive,inactive,,inactive,inactive,,,,
[Cl][In]([Cl])[Cl],inactive,inactive,inactive,inactive,inactive,inactive,inactive,,,
CC(=O)N[C@@H](CS)C(=O)O,inactive,,inactive,inactive,inactive,inactive,inactive,,inactive,inactive
COc1ccc(Cc2cnc(N)nc2N)cc1OC,inactive,inactive,,inactive,inactive,inactive,inactive,inactive,inactive,inactive
CC(=O)CC(C)=O,inactive,inactive,inactive,,inactive,inactive,,,,

Structure (SMILES),Potency [1],Potency [2],Potency [3],Potency [4],Potency [5],Potency [6],Potency [7],Potency [8],Potency [9],Potency [10]
CC(C)CCCCCCc1ccc(O)cc1,35.3 µM (active),inactive,39.6 µM (active) and 43.6 µM (active),inactive,,22.3 µM (active) and 49 µM (active),inactive,22.3 µM (active) and 43.6 µM (active),,
CC(=O)CC(=O)Nc1ccc2[nH]c(=O)[nH]c2c1,inactive,,inactive,inactive,inactive,inactive,,,inactive,inactive
NC(=Nc1ccccc1)Nc1ccccc1,inactive,inactive,,inactive,inactive,inactive,,,,
COc1nc(C)nc(Cl)c1NC1=NCCN1,inactive,inactive,inactive,inactive,inactive,inactive,inactive,inactive,,
Cc1cccc([N+](=O)[O-])c1C(=O)O,inactive,inactive,,inactive,inactive,inactive,inactive,,inactive,inactive
O=C(O)c1cccc(C(=O)O)c1,inactive,inactive,inactive,inactive,inactive,inactive,,,inactive,inactive
O=C(O)CCc1ccccc1,inactive,inactive,inactive,inactive,inactive,inactive,inactive,,,
OCC(CO)N[C@H]1C[C@](O)(CO)[C@@H](O)[C@H](O)[C@H]1O,inactive,inactive,inactive,inactive,,inactive,inactive,,inactive,inactive
CC[C@@H](N)CO,inactive,inactive,inactive,inactive,inactive,inactive,inactive,,,
CO[Si](OC)(OC)c1ccccc1,inactive,inactive,inactive,inactive,inactive,inactive,,inactive,,
CC(C)(C)c1cc(C(C)(C)C)c(O)c(C(C)(C)C)c1,49 µM (active),inactive,inactive,inactive,,inactive,,,,inactive
O=C1Nc2ccccc2C1(c1ccc(O)cc1)c1ccc(O)cc1,inactive,inactive,inactive,inactive,inactive,inactive,inactive,inactive,,
Cc1occc(=O)c1OC(=O)C(C)C,inactive,inactive,inactive,inactive,inactive,inactive,inactive,,,
NNCCc1ccccc1,inactive,inactive,inactive,inactive,inactive,inactive,inactive,,,
c1cnc2cc3c(cc2n1)C1CNCC3C1,inactive,,inactive,inactive,inactive,inactive,inactive,,inactive,inactive
c1ccc2cc3c(ccc4ccccc43)cc2c1,inactive,,inactive,,inactive,inactive,inactive,,inactive,inactive
CCC(=O)/C=C/C1C(C)=CCCC1(C)C (centres undefined),inactive,,inactive,inactive,inactive,inactive,inactive,,inactive,inactive
C=CC(=O)OCCCCCCCC,inactive,,inactive,inactive,inactive,inactive,inactive,,,
CCCCCCCCCCCCc1ccccc1O,13.6 µM (active) and 34.7 µM (active),,24.2 µM (active) and 21.9 µM (active),,17.2 µM (active) and 30.9 µM (active),43.1 µM (active) and 43.6 µM (active),,,49 µM (active),
CCCCC(CC)COC(=O)CC(C(=O)OCC(CC)CCCC)S(=O)(=O)O (centres undefined),37.4 µM (active) and 24.5 µM (active),,15.5 µM (active),inactive,52.9 µM (active) and 43.6 µM (active),43.6 µM (active),inactive,inactive,,
Nc1nc2ccccc2[nH]1,inactive,,inactive,,inactive,inactive,inactive,,inactive,inactive
CN(C)c1ccc2nc3ccc(=[N+](C)C)cc-3sc2c1,9.39 µM (active) and 49 µM (active),,49 µM (active) and inactive,,inactive,21 µM (active) and 49 µM (active),,,8.37 µM (active) and 21.9 µM (active) and 8.41 µM (active),inactive
